ERb coact inh – blocks coactivator binding to human estrogen receptor beta; Q92731; TR-FRET ER-beta LBD / SRC1-Cy5 peptide binding; receptor agonist-loaded with 1 µM estradiol; inhibition, % at 25.6 µM; actives 1.3% (n = 86,000); AID 633;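 active means compounds whose percent inhibition of the receptor-coactivator binding signal exceeds about 50% in the single-dose screen, limit read from the data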;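 further: 0% = receptor plus peptide wells without compound and 100% = peptide-only wells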
CD11b adhes inh – inhibitors of human CD11b/CD18 binding to fibrinogen; inhibition, % at 10 µM; K562 CD11b/CD18 adhesion to fibrinogen, ATPlite luminescence; Mn2+ added to activate the integrin; actives 0.54% (n = 93,000); P05107+P11215;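 active means primary inhibition of 50% or more at 10 µM, then 40% or more on retest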
ERa coact inh – ER-alpha (human) coactivator binding inhibition. inhibition, % at 25.6 µM. TR-FRET ER-alpha LBD / SRC-1 peptide, estradiol-bound. actives 1.7% (n = 86,000). P03372. AID 629; in the data active means inhibition above about 50%;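 further: 0% = receptor plus peptide control and 100% = peptide only without receptor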
Target sequence (P03372 whole entry, looked up, the tested form may be a part): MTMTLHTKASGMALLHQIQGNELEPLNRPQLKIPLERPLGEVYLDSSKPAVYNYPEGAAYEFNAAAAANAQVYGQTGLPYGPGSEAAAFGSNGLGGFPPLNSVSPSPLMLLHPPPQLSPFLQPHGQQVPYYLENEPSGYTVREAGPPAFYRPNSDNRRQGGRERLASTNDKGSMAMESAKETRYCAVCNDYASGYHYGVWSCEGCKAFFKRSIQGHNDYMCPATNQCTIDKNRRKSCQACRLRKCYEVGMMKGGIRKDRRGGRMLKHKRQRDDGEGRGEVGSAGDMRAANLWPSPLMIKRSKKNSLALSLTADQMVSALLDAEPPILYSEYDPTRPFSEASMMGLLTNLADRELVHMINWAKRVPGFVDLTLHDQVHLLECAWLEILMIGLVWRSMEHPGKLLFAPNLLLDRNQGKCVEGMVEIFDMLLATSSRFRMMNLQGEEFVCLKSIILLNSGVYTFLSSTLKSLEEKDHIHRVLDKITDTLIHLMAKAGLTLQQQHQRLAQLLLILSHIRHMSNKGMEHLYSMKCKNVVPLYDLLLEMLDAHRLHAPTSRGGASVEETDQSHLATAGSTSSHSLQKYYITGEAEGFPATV
ERa coact pot – enhances coactivator binding to human estrogen receptor alpha; P03372; TR-FRET ERalpha-LBD/SRC-Cy5 coactivator binding, 2 h; 100 = basal binding, no effect; coactivator binding (% of control), % at 25.6 µM; actives 1.3% (n = 86,000); AID 639; in the data active means activity above about 200%;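 further: binding measured in presence of low estradiol as agonist stimulus; 0% = peptide alone without receptor and 100% = receptor with peptide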
CD11b adhes enh – enhancers of human CD11b/CD18 binding to fibrinogen; P05107+P11215; K562 CD11b/CD18 adhesion to fibrinogen, ATPlite luminescence; activation, % at 10 µM; actives 0.07% (n = 93,000);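 active means 10 µM primary screen giving 50% or more activity, confirmed by 40% or more on retest at that dose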
The depositor's hits bear a star; / = no result shown; [ ] = dose if it differs, or a comment. Only some compounds are listed: those with a hit (about 3.1% of all), similar ones and a draw of the others.

SMILES	ERb coact inh	CD11b adhes inh	ERa coact inh	ERa coact pot	CD11b adhes enh
COCCCn1c(=N)c(C(N)=S)cc2c(=O)n3cccc(C)c3nc21	34.7	/	68.9*[fluorescence artefact?]	37.3	/
CCC(C)NS(=O)(=O)c1ccc(NC(C)=O)cc1 (centres undefined)	-22.6	/	-21.2	98.6	/
CCCCCNC(=O)C1CC=CCC1C(=O)O (centres undefined)	-2.4	/	-1.7	272.6*[fluorescence artefact?]	/
COc1ccc(-c2nc(-c3cccc(C)c3)[nH]c(=O)c2C#N)cc1	/	4.2	/	/	-1.7
N#CC(C(=O)Nc1ccc(Cl)cc1)=C1Nc2ccccc2N1	5.7	-4.4	53.7*	163.0	-0.4
CCOC(=O)c1ccc(NC(=O)CSc2nnc(CNc3ccc(OC)cc3)n2C)cc1	35.2	-3.0	52.3*	92.7	-2.6
CC(NC(=O)Cn1c(=O)oc2cc(S(=O)(=O)N3CCCC3)ccc21)c1ccccc1 (centres undefined)	4.6	-1.4	5.7	103.8	-2.3
CC1(c2ccccc2)CC(C)(C)N2C(=O)/C(=C3\SC(=S)NC3=O)c3cccc1c32 (centres undefined)	/	99.8*	/	/	-4.7
COCCNC(=S)N/N=C(\C)c1ccc(-n2ccnc2)cc1	/	-11.7	/	/	-0.2
O=c1cc(CSc2nnc(-c3cccs3)n2Cc2ccccc2)nc2sc3ccccc3n12	64.8*	105.0	75.4*[fluorescence artefact?]	96.2	-4.6
O=C(OCc1cc(=O)n2c(n1)sc1ccccc12)c1ccc2c(=O)n3c(nc2c1)CCC3	49.1	-6.0	79.0*[fluorescence artefact?]	29.0	11.7
CCOc1ccc(S(=O)(=O)N2CCCC2)cc1	0.8	8.8	-2.8	105.1	-4.9
COc1cc(C=C(C(C)=O)C(C)=O)ccc1O	-1.6	-5.4	-0.2	107.7	-2.4
CSc1ccc(CNc2ccc(Cl)cc2)cc1	/	-6.8	/	/	4.5
CC(C)Oc1ccc(CSc2nnc3n(C)c(=O)c4c5c(sc4n23)CCCC5)cc1	-6.4	/	-4.7	104.3	/
CCCCCOc1ccc(Br)cc1/C(C)=N/NC1=NCCN1	18.0	/	65.9*[fluorescence artefact?]	21.0	/
CCOc1ccc(C(=O)Nc2cccc(-c3nc4cccnc4o3)c2)cc1Cl	/	-2.2	/	/	55.1*
CCOC(=O)N1CCN(C(=O)CN(c2ccc(Cl)c(C(F)(F)F)c2)S(C)(=O)=O)CC1	-2.7	4.0	1.6	122.8	3.4
CC(C)CC(OC(=O)c1cccs1)C(=O)NCc1ccco1 (centres undefined)	58.4*	7.6	21.0	167.7	2.8
O=C1CN(C(=O)COC(=O)CCSc2ccccc2Cl)c2ccccc2N1	/	-34.2	/	/	0.1
O=C(c1ccc(F)cc1)N1CCN(c2ncccn2)CC1	-7.4	-9.6	0.6	118.6	-2.7
CC1CCN(S(=O)(=O)c2ccc3c(c2)oc(=O)n3CC(=O)NCc2ccc3c(c2)OCO3)CC1	-4.1	1.8	-1.1	115.3	-1.2
COc1ccc(NC(=O)c2cc(-c3ccc(C)o3)nc3ccccc23)cc1OC	68.2*[fluorescence artefact?]	-16.3	79.0*[fluorescence artefact?]	77.2	12.6
COc1ccc(CNC(=O)/C(C#N)=C2\N=C(NC(=O)c3cccs3)c3ccccc32)cc1	/	17.6	/	/	11.8
Cc1cccc(C(=O)O/N=C(\N)Cc2ccc([N+](=O)[O-])cc2)c1	-7.1	-2.3	-13.6	97.3	3.1
SMILES	ERb coact inh	CD11b adhes inh	ERa coact inh	ERa coact pot	CD11b adhes enh
COc1cc(C(=O)Nc2cccc(-c3nc4cc(C)ccc4o3)c2)cc(OC)c1OC	31.8	/	72.2*[fluorescence artefact?]	252.0*[fluorescence artefact?]	/
O=c1[nH]c(=O)n(Cc2ccco2)c2c1C(C(F)(F)F)(C(F)(F)F)N=C(CCc1ccccc1)N2	24.6	/	59.5*[fluorescence artefact?]	81.2	/
CCn1c(=N)c(C(N)=O)cc2c(=O)n3cccc(C)c3nc21	36.8	/	50.0*	64.7	/
CC1CCc2sc(C(=O)N=Nc3c(O)[nH]c4ccccc34)cc2C1 (centres undefined)	/	-3.2	/	/	-0.8
CC(C)C1Cc2c(sc3[nH]c(=S)n(Cc4ccccc4)c(=O)c23)CO1 (centres undefined)	-1.6	53.2*	-3.5	99.4	-5.7
CCC(=NC(C)c1ccccc1)c1c(O)n(C)c(=O)n(C)c1=O (centres undefined)	2.8	70.6*	0.8	78.4	-5.3
O=C(c1cc(-c2ccccc2O)on1)N1CCc2ccccc2C1	-0.8	-5.5	-0.3	115.9	-0.8
O=C(CSc1nnc(-c2ccco2)n1-c1ccccc1)N1CCN(C(=O)c2ccco2)CC1	-4.0	-19.0	-22.4	521.4*[fluorescence artefact?]	4.1
CC(C)(C)C(=O)Nc1ccc(-c2cn3ccsc3n2)cc1	0.1	61.1*	3.1	113.6	-8.7
CC(=O)Nc1ccc(S(=O)(=O)NC(C(=O)O)C(C)C)cc1 (centres undefined)	65.8*[fluorescence artefact?]	/	-11.7	104.7	/
COc1cccc(-n2nnnc2SCC(=O)Nc2ccc(C(C)=O)cc2)c1	30.1	/	32.7	332.1*	/
O=C(/C=C/c1ccco1)NC(=S)NNC(=O)c1ccco1	38.0	/	20.4	76.0	/
CCOC(=O)c1ccc(C(=O)OCC)c(NC(=S)Nc2ccc([N+](=O)[O-])cc2OC)c1	/	52.8	/	/	-3.9
CCn1c(-c2ccccc2Cl)nn(CC(=O)Nc2ccccc2C)c1=S	/	3.6	/	/	4.8
Cc1ccc(OCCN2CCN(CC(O)Cn3c4ccccc4c4ccccc43)CC2)cc1 (centres undefined)	/	64.6	/	/	0.7
COc1cccc(NC(=O)C2CCCN(S(=O)(=O)c3cccc4nsnc34)C2)c1 (centres undefined)	/	-12.7	/	/	-2.3
CC(Sc1nnc(-c2cccnc2)n1-c1ccccc1F)C(=O)N1CCCc2ccccc21 (centres undefined)	/	-0.6	/	/	-1.3
O=C(OCn1nnc2ccccc2c1=O)c1cn(-c2ccccc2)nc1-c1cccnc1	43.0	15.1	67.7*	120.6	2.2
CCOC(=O)N1CCN(S(=O)(=O)c2ccc(F)cc2)CC1	-7.5	-11.5	-8.1	106.5	-3.0
CCCCSc1nc2c(cnn2-c2ccc(C)c(C)c2)c(=O)[nH]1	22.4	0.8	-2.4	168.3	2.5
N#Cc1c(NC(=O)c2ccncc2)sc2c1CCC2	90.9*[fluorescence artefact?]	-26.5	90.8*[fluorescence artefact?]	10.4	4.4
CCCC(=O)C1=C(O)C(C(=O)OC)C(C)(C)CC1=Nc1ccc(N)cc1 (centres undefined)	-0.9	-11.2	-5.4	100.0	2.3
CN(C)c1ccc(/C=C/C(O)=C2/C(=O)N(C)C3(C)CC2c2ccccc2O3)cc1 (centres undefined)	60.3*[fluorescence artefact?]	/	73.7*[fluorescence artefact?]	26.5	/
C=C(C)C1CC=C(C)/C(=N/NC(=O)CNc2ccc(OCC)cc2)C1 (centres undefined)	/	-6.8	/	/	11.0
COc1ccc(-c2[nH]ncc2/C=C(/C#N)C(=O)NC2CCCCCC2)cc1	/	7.7	/	/	0.1
O=C(O)c1cn(-c2ccccc2)nc1-c1ccncc1	-2.2	1.4	-0.4	111.5	-2.6
CN(c1ccccc1C(=O)Nc1ccc2c(c1)OCO2)S(C)(=O)=O	53.0*[fluorescence artefact?]	/	48.3	62.4	/
